Experimental data published in PubChem BioAssay.

assay: basal S. cerevisiae growth modulation, no modifier, primary screen, OD600, strain BY4716, 24 h, basal condition (AID 1173); conditions: OD600, 24 h, higher = more signal, called active from +8 up or from −8 down

z-score, inactive:
CC(C)(C)OC(=O)CC[C@]1(C(=O)N2CCCCC2)COC(c2ccc(OCCCO)cc2)=N1 -1.31
O=C1[C@@]23C=C(Br)[C@H](C[C@@H]2COC3)[C@@]12CO2 -0.237
O=C1C[C@@](C(=O)NCc2ccccc2)(c2ccc([N+](=O)[O-])cc2)[C@@H](c2ccc(CO)cc2I)N1CC12CC3CC(CC(C3)C1)C2 -0.787
O=C1C[C@@](C(=O)NCC(F)(F)F)(c2ccc([N+](=O)[O-])cc2)[C@@H](c2ccc(CO)cc2)N1CC12CC3CC(CC(C3)C1)C2 0.188
CN1C(=O)C2C=CC(C(O)c3ccc(I)cc3)N(Nc3ccccc3)C2C1=O (stereo not given) -0.245
COc1cc(C(O)C2C=CC3C(=O)N(Cc4ccccc4)C(=O)C3N2n2cnnc2)cc(OC)c1OC (stereo not given) -0.786
C=C(COC)/C(=C/C[C@@H](OC(=O)c1ccncc1)c1ccccc1OCCO)c1cc(C(=O)OC)ccc1OC -1.35
CC(C)C[C@@H]1NC(=O)[C@@]23C(=O)N[C@@H](Cc4ccccc4)C2[C@H](C)[C@@]2(C)O[C@H]2C3/C=C/C/C=C\CNC(=O)[C@@H](C)NC1=O (stereo not given in full) -0.68
CCCNC(=O)[C@@]1(Sc2ccc(C)cc2)CC(=O)N(C(C)C)[C@@H]1c1ccc(CO)cc1I -1.18
CN1C(=O)C2C(C1=O)C1C=C(CCCO)C2C(c2cccs2)N1Cc1cc2c(cc1Br)OCO2 (stereo not given) -1.67
C=C(CCCC)/C(=C/C[C@H](OC(C)=O)c1ccc(OCCO)cc1)c1cc(C(=O)OC)ccc1OC -1.06
COC(=O)[C@@]1(Cc2ccc(OC)cc2)[C@H]2c3cc(C(=O)N4CCCC4)n(Cc4ccc(OC(F)(F)F)cc4)c3C[C@H]2CN1C(=O)c1ccccc1 1.82
CS(=O)(=O)CCOC(=O)C1=CC(CCCO)=CC(C2CC2)N(Cc2cccc(OC(F)(F)F)c2)C=C1C(=O)OCCS(C)(=O)=O (stereo not given) -2.55
COC(=O)C1=CC(CCCO)=CC(C)N(Cc2cccc(OC(F)(F)F)c2)C=C1C(=O)OC (stereo not given) -1.78
[N-]=[N+]=NCc1ccccc1[C@@H]1OC(c2ccc(OCCCO)cc2)=N[C@]1(Cc1ccccc1)C(=O)NCCN1CCOCC1 -0.559
CC(C)C(=C=CC[C@@H](O)c1cccc(OCCO)c1)C[C@@H](O)c1ccccn1 -1.02
O=C(NCC(O)CO)[C@@]1(CCS(=O)(=O)c2ccccc2)COC(c2ccc(OCCCO)cc2)=N1 (stereo not given in full) 0.452
CCOC(=O)C1=C[C@@H](c2ccccc2)N(S(=O)(=O)c2ccc(C)cc2)[C@H]1c1ccccc1 0.779
CC(C)OC(=O)CC(=O)CC(O)c1ccc([N+](=O)[O-])cc1 (stereo not given) -1.41
COC(=O)C1N=C(c2ccc(OCCCO)cc2)N(c2ccccc2)O1 (stereo not given) -1.41
NC(=O)NCC#Cc1ccc2c(c1)[C@]1(C(=O)N2)[C@H](C(=O)N2CCN(c3ncccn3)CC2)[C@H]2C(=O)O[C@H](c3ccccc3)[C@H](c3ccccc3)N2[C@@H]1c1ccc(OCCO)cc1 2.6
[N-]=[N+]=Nc1ccccc1C[C@]1(C(=O)O)N=C(c2ccc(OCCCO)cc2)O[C@H]1c1ccccc1 -1.77
C=C(/C(=C/C[C@@H](OC(C)=O)c1ccc(OCCO)cc1)c1cc(C(=O)OC)ccc1OC)C(C)C -0.0855
COc1ccc(NC(=O)O[C@H]2[C@@H]3OC(=O)[C@H](Cc4cccc(Br)c4)C/C=C/C[C@@H](Cc4cccc(Br)c4)C(=O)O[C@H]3[C@@H](OC)O[C@@H]2CO)cc1 -0.413
[N-]=[N+]=NCc1ccccc1[C@H]1OC(c2ccc(OCCCO)cc2)=N[C@@]1(CCS(=O)(=O)c1ccccc1)C(=O)NCc1ccccc1 0.879
COc1cc(NN2C(C(O)C3CCCCC3)C=CC3C(=O)N(C)C(=O)C32)cc(OC)c1OC (stereo not given) 1.28
O=C1[C@@H]2[C@@H](CC(COc3ccccc3)=C3[C@@H](CCc4ccccc4)OB(O)C[C@@H]32)C(=O)N1Cc1ccccc1 -1.23
O=C1OCCC=C[C@H]2OC34C=CCN(c5ccc(Cl)cc5)C(=O)[C@H]3N(CCCCCCO)C(=O)[C@@H]4C12 (stereo not given in full) -0.247
CCOC(=O)C[C@H]1[C@H](OC(=O)c2ccccc2-c2ccccc2)[C@@H](NC(=O)c2ccc3ccccc3n2)c2cc(OCCCO)ccc2N1C(=O)c1ccccc1 1.16
COC(=O)[C@@]1(Cc2ccc(OC)cc2)[C@H]2c3cc(C(=O)N4CCCC4)n(Cc4ccc(S(C)(=O)=O)cc4)c3C[C@H]2CN1C(=O)c1ccccc1 0.63
C=C[C@@H](C)[C@@H](OC(=O)Nc1ccc(SC)cc1)c1ccc(OCCO)cc1 -3.68
NCCCCCNC(=O)[C@@H]1C[C@@H]2C(=O)N3CCC[C@H]3C(=O)N2[C@@H]1c1ccc(O)cc1 0.2
O=C1OCCC/C=C\[C@H]2OC34C=CCN(c5ccc6ccccc6c5)C(=O)[C@H]3N(CCCO)C(=O)[C@@H]4C12 (stereo not given in full) 0.556
CC(=O)NCCCC[C@@H]1NC(=O)[C@@H]2C[C@H](C(=O)NCCCCCCN)[C@H](c3cccc(OCCO)c3)N2C1=O -0.652
COCCOC(=O)N1C(=O)[C@@]2(c3cc(C#CCNC(N)=O)ccc31)[C@H](c1ccc(OCCO)cc1)N1[C@H](c3ccccc3)[C@H](c3ccccc3)OC(=O)[C@H]1[C@@H]2C(N)=O 1.19
